# Assay outcomes from PubChem.
# The list is not random: actives were taken first. Their share in the collection is about 3.7%.
# HepG2 viability: qHTS for Inhibitors of TGF-b: Cytotox Counterscreen; HepG2 CAGA-GFP viability, ATP luminescence, 18 h; AID 588856, 2011; hit rate 0.76% among 410,000; Potency, µM (series often up to 46.1 µM), usual class: cytotoxic
#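 CellTiter-Glo luminescence gave cytotoxicity after 18 hours at 37 degrees C. The cells were HepG2 CAGA-GFP in 1% FBS DMEM, stimulated with 500 pg/mL TGF-beta after compound addition. %Activity was normalised to no-cell wells (complete cell-killing) and DMSO (no toxicity), and curves were fitted and classified.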
# ATXN viability: Viability Counterscreen for Primary qHTS for Inhibitors of ATXN expression; S2 cells (HEK-293 line with an ATXN2-luciferase reporter) viability, CellTiter-Fluor protease fluorescence, 24 h; hit rate 0.49% among 400,000; Potency, µM (top dose mostly 56.7 µM), hits mostly cytotoxic; also: nearly all actives have a fitted effect of over 40% in size
# TGFb SMAD3 inh: qHTS for Inhibitors of TGF-b; hit rate 1.2% among 410,000; HepG2 CAGA-GFP TGF-b/SMAD3 reporter, GFP fluorescence, 18 h; TGF-beta stimulated, 500 pg/mL final; Potency, µM (doses to about 46.1 µM), usual class: inhibitors; also: nearly all actives have a fitted effect of over 65% in size
#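 HEPG2 CAGA-GFP cells (1000/well, DMEM with 1% FBS) were pre-incubated 2 h at 37 degrees C, given compound by pin tool, then stimulated with TGF-beta at 500 pg/mL final for 18 h before per-cell GFP fluorescence imaging.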
# ATXN2 expr inh: Primary qHTS for Inhibitors of ATXN expression. hit rate 0.72% among 360,000. AID 1745845, 2022. Potency, µM (top dose mostly 57 µM), hits mostly inhibitors. HEK-293 ATXN2-luciferase reporter, luminescence, 24 h; also: nearly all actives have a fitted effect of over 55% in size
#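 ATXN2-luciferase reporter cells (luciferase flanked by upstream and downstream ATXN2 gene portions) were treated 24 h at 37 °C with compounds at up to 57 uM. SteadyGlo luminescence gave expression; GF-AFC fluorescence gave viability.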
# GLP1R inv ag: qHTS of GLP-1 Receptor Inverse Agonists (Inhibition Mode). HEK293 GLP-1R CRE-luciferase, luminescence, 24 h; GLP-1R form is constitutively active. Glucagon-like peptide 1 receptor (Homo sapiens), P43220. AID 624417, 2012. hit rate 1.6% among 410,000. Potency, µM (titrated, usually from 38.3 µM), usual class: inhibitors; also: nearly all actives have a fitted effect of over 55% in size
# Target sequence (P43220 whole entry, looked up): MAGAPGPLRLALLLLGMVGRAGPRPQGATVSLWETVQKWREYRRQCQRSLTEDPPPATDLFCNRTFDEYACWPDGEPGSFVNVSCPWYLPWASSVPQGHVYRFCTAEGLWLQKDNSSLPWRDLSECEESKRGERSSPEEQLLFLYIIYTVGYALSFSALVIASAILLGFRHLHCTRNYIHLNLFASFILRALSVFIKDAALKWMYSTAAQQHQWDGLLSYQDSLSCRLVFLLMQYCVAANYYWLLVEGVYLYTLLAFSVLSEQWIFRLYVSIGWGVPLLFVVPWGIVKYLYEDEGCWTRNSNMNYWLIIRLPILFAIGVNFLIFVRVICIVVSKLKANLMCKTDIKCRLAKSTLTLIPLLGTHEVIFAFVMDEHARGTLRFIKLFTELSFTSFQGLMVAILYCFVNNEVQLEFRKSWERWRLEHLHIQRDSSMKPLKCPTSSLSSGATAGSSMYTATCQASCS
#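 Inverse agonists were sought by their lowering of basal cAMP reporter luciferase output in HEK293 cells stably carrying constitutively active human GLP-1R, after 24 h compound treatment.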
# GLP-1R agonist: qHTS of GLP-1 Receptor Agonists | HEK293 GLP-1R CRE-luciferase, luminescence, 4-6 h; cells express a hypersensitive GLP-1R form | hit rate 0.007% among 380,000 | Potency, µM (titrated, usually from 45.6 µM), actives largely listed as activators
# A number is an active result; i = inactive; ? = inconclusive; nt = no result given. Calls follow the shape of the dose curve; as a rule, active = well fitted curve in the direction sought with a large enough effect; inconclusive = small, poorly fitted or top-dose-only effect, or another doubt; inactive = no such curve, though single readings can be large; an effect the other way counts as inactive or inconclusive.
SMILES,HepG2 viability,ATXN viability,TGFb SMAD3 inh,ATXN2 expr inh,GLP1R inv ag,GLP-1R agonist
CCN(CC)c1ccccc1/C=C/[n+]1ccc(CCCCI)c2ccccc21,i,nt,?,nt,nt,nt
CN(C)c1ccc(NC(=S)c2ccccn2)cc1,i,i,?,?,5.6µM,i
CC(C)(C)CC(C)(C)N=C1Nc2ccccc2N[C@]12C[C@H]1CCCC(=O)N3CC[C@@H](C2)[C@@H]13,i,nt,?,nt,nt,nt
COc1ccc(N2CCN(C(=O)CSc3nc(-c4ccc(C(C)C)cc4)no3)CC2)cc1,i,i,i,i,i,nt
CCc1ccccc1Nc1nn2c(=O)c3ccc(C(=O)NCc4ccccc4OC)cc3nc2s1,i,i,i,?,i,i
CN(c1ccc(F)cc1)S(=O)(=O)N1CCCC(C(=O)NCc2cccc(Br)c2)C1 (stereo not drawn),i,nt,8.91µM,nt,?,nt
C[C@H](c1ccccc1)N1C[C@H](COCc2ccccc2)Oc2cc(N3CC[C@H](N(C)C)C3)ccc2S1(=O)=O,nt,15.8µM,nt,?,?,i
CN(C)S(=O)(=O)Oc1ccsc1C(=O)Nc1ccc(Cl)c(Cl)c1,i,i,?,i,10µM,i
Cc1ccc(Nc2nc(N)nc(CC#N)n2)cc1,i,i,13µM,i,i,i
COc1ccc(-n2ccnc(NCc3cccs3)c2=O)cc1,i,i,i,i,i,nt
CCCCCCCCCCOC(=O)Cn1c(COc2ccccc2)[n+](C)c2ccccc21,i,?,11µM,nt,?,i
CCOC(=O)c1ccc(NC(=O)CCc2c(C)nc3c(c(C)nn3C(C)(C)C)c2C)cc1,i,i,?,?,7.94µM,i
Cc1ccc(NC(=O)COc2ccccc2C(=O)Nc2ccccc2)cc1,i,nt,i,nt,nt,nt
CC(C)c1c(C(=O)N2CCCCC2c2cccnc2)cnn1-c1nccc(-c2cccs2)n1 (stereo not drawn),nt,i,nt,nt,nt,nt
Cc1cc(C)cc(N(CC(=O)Nc2cccc(C)n2)S(=O)(=O)c2c(C)noc2C)c1,i,?,?,?,8.9µM,i
O=c1[nH]c(Sc2ccc([N+](=O)[O-])cc2[N+](=O)[O-])nc2ccccc12,11µM,?,14µM,nt,i,i
O=C(COc1ccccc1C(=O)Nc1ccccc1)Nc1cccc(Br)c1,i,nt,i,nt,nt,nt
C/C(=C(/CCOC(=O)c1ccccc1)SS/C(CCOC(=O)c1ccccc1)=C(\C)N(C=O)Cc1cnc(C)nc1N)N(C=O)Cc1cnc(C)nc1N,nt,nt,nt,nt,nt,i
COc1ccccc1-n1cc(C(=O)NCCN2Cc3ccccc3OC(c3ccsc3)C2)cn1 (stereo not drawn),nt,i,nt,nt,nt,nt
CC(C)CCOc1ccc(CC(=O)NO)cc1,i,nt,i,nt,nt,nt
COc1cc(/C=N/OCC(=O)NC2CCCCC2)ccc1OCc1ccccc1,i,i,i,i,?,i
COc1ccc(C=C2CS(=O)(=O)CC(=Cc3ccc(OC)cc3)C2=O)cc1,i,?,5.01µM,nt,?,i
Cc1c(Oc2ccc(C(F)(F)F)cc2[N+](=O)[O-])ccc2c3c(c(=O)oc12)CCC3,i,i,i,i,i,i
C=CC[C@@H](CC(=O)N[C@H](CO)Cc1ccccc1)C(=O)N[C@H](COC(=O)[C@H](CC=C)CC(=O)OC(C)(C)C)Cc1c[nH]c2ccccc12,i,28µM,16µM,?,?,i
CCS(=O)(=O)c1ncc(Cl)c(C(=O)Nc2ccc(C)cc2)n1,i,nt,?,?,?,i
